# Records with an inconclusive call do not appear. Active and inactive are the calls of the source. Calls follow the shape of the dose curve; as a rule, active = well fitted inhibition curve with a large enough effect in the signal ratio in the repeat runs (not every such curve was filed as active); inconclusive = weak or mixed curves, or effect the other way; inactive = no such curve, though single readings can be large or run the other way; the % refers to the signal ratio.
# Target: Peroxisome proliferator-activated receptor delta (Homo sapiens) (UniProt Q03181)
# Experiment: qHTS assay to identify small molecule antagonists of the peroxisome proliferator-activated receptor delta (PPARd) signaling pathway (AID 743215);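 also: cells stimulated with agonist L165041 at 300 nM final during compound exposure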
# Conditions: HEK293H PPARd-UAS-bla, beta-lactamase FRET ratio, antagonist, 17 h; series mostly up to 62 µM; ratio activity, negative = inhibition: at the top concentration
# How it was run: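 Cells: HEK293H with a UAS-driven beta-lactamase reporter responsive to PPARd. Compounds were co-added with L165041 (300 nM, final) and incubated 17 h at 37 C before a 2 h room-temperature FRET substrate step and fluorescence reading.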
# % is scaled to controls: 0 for no effect and ±100 for the full control effect.
# Peroxisome proliferator-activated receptor delta (Homo sapiens), sequence (Q03181 whole entry, looked up): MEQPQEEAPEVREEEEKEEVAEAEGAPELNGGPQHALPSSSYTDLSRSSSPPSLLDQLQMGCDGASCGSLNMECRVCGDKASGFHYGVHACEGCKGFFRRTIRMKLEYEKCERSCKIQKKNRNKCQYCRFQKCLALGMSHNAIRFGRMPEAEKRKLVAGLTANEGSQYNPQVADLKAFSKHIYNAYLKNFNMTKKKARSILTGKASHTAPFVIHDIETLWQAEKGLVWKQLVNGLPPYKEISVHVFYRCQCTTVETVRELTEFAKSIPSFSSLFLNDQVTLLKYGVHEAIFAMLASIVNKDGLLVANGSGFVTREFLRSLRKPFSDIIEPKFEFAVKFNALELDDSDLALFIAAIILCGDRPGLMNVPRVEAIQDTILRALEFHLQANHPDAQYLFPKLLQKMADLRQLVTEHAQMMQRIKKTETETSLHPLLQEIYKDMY
row,SMILES,"ratio activity, negative = inhibition"
1,C#CC(C)N(C)C(=O)Nc1ccc(Cl)cc1 (stereo not given),15.1% (inactive)
2,CC(C)(C)OC(=O)c1ccc(O)cc1,16.8% (inactive)
3,CCN(C)C(=O)Oc1cccc([C@H](C)N(C)C)c1,-4.36% (inactive)
4,CC(=O)c1ccc2c(c1)Cc1ccccc1-2,1.97% (inactive)
5,CCN1CCc2nc(N)oc2CC1,9.43% (inactive)
6,COc1nccnc1NS(=O)(=O)c1ccc(N)cc1,2.6% (inactive)
7,BrCCCCCBr,-2.38% [at 80.4 µM] (inactive)
8,c1ccc2c(c1)ccc1c3ccccc3ccc21,-16.9% (inactive)
9,CCC(C=O)CC,2.31% [at 80.4 µM] (inactive)
10,CN(CCOc1ccc(NS(C)(=O)=O)cc1)CCc1ccc(NS(C)(=O)=O)cc1,2.89% (inactive)
11,O=C1c2ccccc2C(=O)N1CCl,-20.5% (inactive)
12,CN(C)CCOCCO,1.34% (inactive)
13,CCOC(=O)CC(=O)c1ccccc1,25.1% (inactive)
14,O=C(O)c1ccc(Cl)cc1Cl,15.5% [at 80.4 µM] (inactive)
15,CN(C)c1ccc(C=O)cc1,3.02% (inactive)
16,CCOc1cc(NC(C)=O)ccc1C(=O)OC,1.68% (inactive)
17,CC(=C(CCOC(=O)C(C)C)SSC(CCOC(=O)C(C)C)=C(C)N(C=O)Cc1cnc(C)nc1N)N(C=O)Cc1cnc(C)nc1N,-0.519% (inactive)
18,C[C@@H](Oc1ccc(CNC(=O)c2cccnc2Oc2ccc3c(c2)OCO3)c(F)c1)C(=O)O,3.56% (inactive)
19,O=C(NCCN1CCOCC1)c1ccc(Cl)cc1,-2.38% (inactive)

row,SMILES,"ratio activity, negative = inhibition"
1,N[C@@H](COP(=O)(O)O)C(=O)O,3.51% [at 28.9 µM] (inactive)
2,COCCOCCOCCOCCO,-3.52% (inactive)
3,CCCCCCCC/C=C\CCCCCCCC(=O)OCCCC,-17.3% [at 28.9 µM] (inactive)
4,Cc1ccsc1/C=C/C1=NCCCN1C,3.05% (inactive)
5,CNC(=O)[C@H]1O[C@@H](n2cnc3c(NCc4cc(Cl)ccc4OCc4cc(C)no4)ncnc32)[C@H](O)[C@@H]1N,1.84% (inactive)
6,O=C(O)CCSSCCC(=O)O,3.48% [at 80.4 µM] (inactive)
7,COc1ccc(-c2cc(=O)c3c(O)cc(O[C@@H]4O[C@H](CO[C@@H]5O[C@@H](C)[C@H](O)[C@@H](O)[C@H]5O)[C@@H](O)[C@H](O)[C@H]4O)cc3o2)cc1O,-0.715% (inactive)
8,NNc1nnc(NN)c2ccccc12,-13.3% (inactive)
9,O=C(CS(=O)Cc1ccco1)NC/C=C\COc1cc(CN2CCCCC2)ccn1 (stereo not given),3.91% (inactive)
10,COc1cc(N)ccc1C,-2.01% (inactive)
11,COc1ccc(S(=O)(=O)N2c3ccc(Cl)cc3[C@@](O)(c3ccccc3Cl)[C@H]2C(=O)N2CCC[C@@H]2C(N)=O)cc1OC,6.01% (inactive)
12,Cc1ccc2c(c1)OCC(=O)CO2,0.32% (inactive)
13,Cc1nc2n(c(=O)c1CCN1CCC(c3noc4cc(F)ccc34)CC1)CCC[C@H]2O,2.11% [at 28.9 µM] (inactive)
14,CC(CN)CC(C)(C)CCN (stereo not given),8.88% [at 80.4 µM] (inactive)
15,COC(=O)c1ccccc1C(=O)c1ccc(OCCN2CCCCC2)cc1,6.04% (inactive)
16,Nc1nnc(-c2cccc(Cl)c2Cl)c(N)n1,3.38% (inactive)
17,O=C1c2ccccc2C(=O)C1c1ccccc1,2.3% (inactive)
18,CCCCOC(=O)c1ccccc1,13.8% (inactive)

# Target: Bile acid receptor (Homo sapiens) (UniProt Q96RI1)
# Experiment: qHTS assay to identify small molecule antagonists of the farnesoid-X-receptor (FXR) signaling pathway (AID 743217)
# Conditions: HEK293T FXR-UAS-bla, beta-lactamase ratio, CDCA-stimulated, 16 h; series mostly up to 62.6 µM; activity change, negative = inhibition: at the top concentration
# How it was run: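 Cells carrying a UAS-driven beta-lactamase reporter (GeneBLAzer FXR-UAS-bla HEK 293T) were plated and rested 5 h at 37 °C. Compounds in DMSO were added alongside chenodeoxycholic acid agonist at 50 uM final and left 16 h at 37 °C before FRET substrate readout.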
# Bile acid receptor (Homo sapiens), sequence (Q96RI1 whole entry, looked up): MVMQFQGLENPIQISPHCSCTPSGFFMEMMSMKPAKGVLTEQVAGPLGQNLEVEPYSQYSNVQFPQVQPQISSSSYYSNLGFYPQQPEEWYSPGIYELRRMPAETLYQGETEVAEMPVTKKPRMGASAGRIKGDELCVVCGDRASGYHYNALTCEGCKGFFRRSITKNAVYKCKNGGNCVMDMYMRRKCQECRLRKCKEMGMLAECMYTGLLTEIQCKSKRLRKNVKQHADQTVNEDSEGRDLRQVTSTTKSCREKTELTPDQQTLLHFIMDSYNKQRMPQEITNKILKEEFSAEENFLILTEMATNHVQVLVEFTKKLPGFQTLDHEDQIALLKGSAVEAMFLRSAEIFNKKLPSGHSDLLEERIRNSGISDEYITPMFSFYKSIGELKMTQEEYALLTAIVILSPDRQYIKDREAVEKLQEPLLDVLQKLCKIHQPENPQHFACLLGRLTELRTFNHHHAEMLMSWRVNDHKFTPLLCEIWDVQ
row,SMILES,"activity change, negative = inhibition"
1,C#CC(C)N(C)C(=O)Nc1ccc(Cl)cc1 (stereo not given),4.85% (inactive)
2,CC(C)(C)OC(=O)c1ccc(O)cc1,0.147% (inactive)
3,CCN(C)C(=O)Oc1cccc([C@H](C)N(C)C)c1,1.55% (inactive)
4,CC(=O)c1ccc2c(c1)Cc1ccccc1-2,-0.397% (inactive)
5,CCN1CCc2nc(N)oc2CC1,0.0825% (inactive)
6,COc1nccnc1NS(=O)(=O)c1ccc(N)cc1,8.61% (inactive)
7,BrCCCCCBr,0.533% [at 81.1 µM] (inactive)
8,c1ccc2c(c1)ccc1c3ccccc3ccc21,-0.125% (inactive)
9,CCC(C=O)CC,6.84% [at 81.1 µM] (inactive)
10,CN(CCOc1ccc(NS(C)(=O)=O)cc1)CCc1ccc(NS(C)(=O)=O)cc1,1.72% (inactive)
11,O=C1c2ccccc2C(=O)N1CCl,0.33% (inactive)
12,CN(C)CCOCCO,-1.66% (inactive)
13,O=C(O)c1ccc(Cl)cc1Cl,-0.232% [at 81.1 µM] (inactive)
14,CN(C)c1ccc(C=O)cc1,1.49% (inactive)
15,CCOc1cc(NC(C)=O)ccc1C(=O)OC,1.63% (inactive)
16,CC(=C(CCOC(=O)C(C)C)SSC(CCOC(=O)C(C)C)=C(C)N(C=O)Cc1cnc(C)nc1N)N(C=O)Cc1cnc(C)nc1N,-0.0825% (inactive)
17,C[C@@H](Oc1ccc(CNC(=O)c2cccnc2Oc2ccc3c(c2)OCO3)c(F)c1)C(=O)O,2.99% (inactive)

row,SMILES,"activity change, negative = inhibition"
1,O=C(NCCN1CCOCC1)c1ccc(Cl)cc1,-9.08% (inactive)
2,N[C@@H](COP(=O)(O)O)C(=O)O,0.224% [at 29.1 µM] (inactive)
3,COCCOCCOCCOCCO,0.647% (inactive)
4,CCCCCCCC/C=C\CCCCCCCC(=O)OCCCC,-2.25% [at 29.1 µM] (inactive)
5,Cc1ccsc1/C=C/C1=NCCCN1C,-4.26% (inactive)
6,CNC(=O)[C@H]1O[C@@H](n2cnc3c(NCc4cc(Cl)ccc4OCc4cc(C)no4)ncnc32)[C@H](O)[C@@H]1N,5.93% (inactive)
7,O=C(O)CCSSCCC(=O)O,4.28% [at 81.1 µM] (inactive)
8,NNc1nnc(NN)c2ccccc12,1.38% (inactive)
9,O=C(CS(=O)Cc1ccco1)NC/C=C\COc1cc(CN2CCCCC2)ccn1 (stereo not given),5.94% (inactive)
10,COc1cc(N)ccc1C,3.48% (inactive)
11,Cc1ccc2c(c1)OCC(=O)CO2,2.39% (inactive)
12,Cc1nc2n(c(=O)c1CCN1CCC(c3noc4cc(F)ccc34)CC1)CCC[C@H]2O,0.883% [at 29.1 µM] (inactive)
13,CC(CN)CC(C)(C)CCN (stereo not given),-3.8% [at 81.1 µM] (inactive)
14,COC(=O)c1ccccc1C(=O)c1ccc(OCCN2CCCCC2)cc1,-4.1% (inactive)
15,Nc1nnc(-c2cccc(Cl)c2Cl)c(N)n1,0.742% (inactive)
16,O=C1c2ccccc2C(=O)C1c1ccccc1,1.76% (inactive)

# Source: PubChem BioAssay (Tox21)
